Screening data deposited in PubChem BioAssay by Broad Institute.
These entries were drawn from the full list.
aSyn UTR act – Activators via SNCA 5'UTR binding, MLPCN; 300,000 tested, 7.1% active; alpha-synuclein 5'UTR reporter, activators screen; activity score, % (tested at 7.5 µM), hits read low; AID 1814; in the data active = activity score below about -60%
Of the large screens only hits and unclear results are named; the others gave an inactive call.

Cc1ccc2c(Cl)c(C(=O)NCCc3ccccc3)sc2c1	aSyn UTR act -165.8
Cc1c(/N=C(\[O-])Nc2ccc(Br)cc2)sn[n+]1C	none
CCOc1ccc2nc(SCc3cccc(C)c3)nc(C)c2c1	aSyn UTR act -129
COc1ccc(-c2cn3ccccc3n2)cc1[N+](=O)[O-]	aSyn UTR act -162
N#CC1=C2Sc3ccccc3N2CCCC1=O	aSyn UTR act -171
CCn1c(O)c(N=Nc2ccc3ccccc3n2)c2ccccc21	aSyn UTR act -143
COc1ccc(-c2nsc3c(N4CCCCC4)ncnc23)cc1	none
Cc1ccc(NC(=O)c2ccc(N/N=C/c3cccc(O)c3)c([N+](=O)[O-])c2)cc1	none
COc1ccc(C(=O)CC(=O)c2ccc(F)cc2)cc1	aSyn UTR act -165
CN(C)c1ccc(/C=N/Nc2cccc(C(=O)O)c2)cc1	none
COc1cc(/C=N/Nc2nc(N3CCCC3)nc(N3CCCC3)n2)ccc1OCc1ccccc1F	aSyn UTR act -72
Brc1ccc(/C=C/C=N/Nc2nc3ccccc3s2)cc1	aSyn UTR act -72.8
CC1CCN(C(=O)C2CC(c3ccc(F)cc3)=NO2)CC1 (configuration not stated)	aSyn UTR act -88.3
O=C(CSc1nccc(=O)[nH]1)Nc1ccc2c(c1)OCCO2	aSyn UTR act -139
Cc1ccnc(NC(=O)CSc2ccc3c(c2)OCCO3)c1	aSyn UTR act -114
CCN(CC)CCOC(=O)c1ccc(NC(=O)CCCN2C(=O)S/C(=C/c3ccc(OC)cc3)C2=S)cc1	none
FC(F)Sc1ccc(N=C2NN=C(c3ccc4c(c3)OCCO4)CS2)cc1	aSyn UTR act -127
O=[N+]([O-])c1ccccc1N/N=C\c1ccccc1Cl	aSyn UTR act -209
N#CCC(=O)N/N=C\c1ccc(OC/C=C/c2ccccc2)cc1	aSyn UTR act -146.3
O=c1/c(=C/c2ccc([N+](=O)[O-])cc2)sc2n1CCCN=2	aSyn UTR act -173
O=C(Oc1ccccc1/C=C\C(=O)c1cc2ccccc2o1)c1ccccc1	aSyn UTR act -300
C=CCc1cccc(C=Nc2cccn3cc(-c4ccccc4)nc23)c1O	aSyn UTR act -89
O=C(Nc1ccc(O)cc1)c1cc2ccccc2c(=O)s1	aSyn UTR act -114
O=C(Nc1nnc(C(F)(F)F)s1)c1ccc(Br)s1	aSyn UTR act -75
N/C(=N/OC(=O)c1ccccc1Cl)c1ncc([N+](=O)[O-])s1	aSyn UTR act -80
CCOc1ccc(OCCOc2ncnc3ccccc23)cc1	aSyn UTR act -70
c1ccc(CCNCC2COc3ccccc3O2)cc1 (configuration not stated)	aSyn UTR act -64
Cc1ccnc(NC(=O)C2CCN(S(=O)(=O)c3ccc(Cl)c(C(F)(F)F)c3)CC2)c1	aSyn UTR act -63.4
CCNC(=O)NC(=O)COC(=O)c1ccccc1SCC(=O)NC(=O)NCC	aSyn UTR act -122
O=C(N/N=C/c1cc2c(cc1Br)OCO2)c1cc2ccccc2o1	aSyn UTR act -66
O=C(CSc1n[nH]c(-c2ccccn2)n1)Nc1ccc(F)cc1	none
O=C(CSc1nnc(-c2ccccc2F)o1)N1CCCC1	aSyn UTR act -76
O=[N+]([O-])c1ccccc1NCCOc1ccccc1	aSyn UTR act -227
CCN1/C(=C2\OC(=S)N(C)C2=O)Sc2ccccc21	aSyn UTR act -129
Fc1ccccc1NC(=S)N/N=C/c1ccccc1Br	aSyn UTR act -248
O=C(CSCc1ccccn1)Nc1ccccc1	aSyn UTR act -70
CN(C)c1ccc(/C=N/c2cc(-c3ccccc3)nn2-c2ccccc2)cc1	aSyn UTR act -133
CCCC1=[N+](CC(=O)c2ccccc2)CCn2cccc21	aSyn UTR act -72
Cc1ccc(C(=O)COc2ccccc2N2C(=O)c3ccccc3C2=O)cc1	aSyn UTR act -127.5
O=c1c2[nH]c3ccccc3c2ncn1C1CCCCC1	aSyn UTR act -91
C/C(=N\NC(=O)c1c[nH]c2ccccc12)c1ccc(C)s1	aSyn UTR act -186
NC(=S)N/N=C/c1ccc(C23CC4CC(CC(C4)C2)C3)cc1	aSyn UTR act -310
Cc1ccc2nc(NC(=O)c3ccc(NS(=O)(=O)c4cccs4)cc3)sc2c1	aSyn UTR act -130
CCOC(=O)c1sc(Nc2nc3c(OC)cccc3s2)nc1C	aSyn UTR act -164
Cc1cc(/C(N)=N/OC(=O)c2cccc(Cl)c2)no1	aSyn UTR act -193
Cc1ccc(-n2nc(C)c3c(C)cc(=O)[nH]c32)cc1	aSyn UTR act -69
Cc1csc(NC(=O)c2cc3c(s2)CCCCC3)n1	none
Cc1ccc(NC(=O)c2cc(C)n(-c3ccccc3)c2C)cc1	none
Nc1[nH]nc2c1NN(c1ccc(Cl)cc1Cl)N2	aSyn UTR act -139.6
COc1ccccc1/C=C/C=N/Nc1cccc(C(=O)O)c1	aSyn UTR act -119.1
